This note sets out measurements from PubChem BioAssay AID1159580 (chemical genetic matrix, 2015).

The campaign covered roughly 5,500 compounds. About 2,000 (36%) were called active. Inconclusive results (about 18%) are left out. This is one part of the list. Values without a mark were called inactive. Rule as the data show it: active = normalized growth mostly below about 0.91 (no sharp cut-off); inconclusive = no clear call, values can overlap the other calls; inactive = mostly above about 0.92.

This experiment can be described thus: chemical genetic growth profiling, strain panel (AID 1159580).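 Also: tested at 20 µM; growth read once vehicle control cultures reached saturation at 30 °C; 1 = growth at the plate median or of vehicle wells; lower values mean less growth of the strain.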 As to conditions: S. cerevisiae deletion strains, growth OD.

`O=c1[nH]c2ccccc2n1CCCN1CCN(C(c2ccccc2)c2ccccc2)CC1`: the normalized growth (locus YAL040C, strain CLN3, stronger effect = lower value) is 1.02; the normalized growth (locus YCL061C, strain MRC1 (second series), stronger effect = lower value) is 1; the normalized growth (locus YDR150W, strain NUM1, stronger effect = lower value) was 1.01; the normalized growth (locus YDR363W, strain ESC2, stronger effect = lower value) is 1.01; the normalized growth (locus YER002W, strain NOP16, stronger effect = lower value) is 1.07; the normalized growth (locus YGR078C, strain PAC10, stronger effect = lower value) is 1.02. In addition, the normalized growth by setting is: (locus YJR075W, strain HOC1, stronger effect = lower value) 1; (locus YMR307W, strain GAS1, stronger effect = lower value) 1.03; (locus YNL128W, strain TEP1, stronger effect = lower value) 1.19 [resistant] (active); (locus YNL175C, strain NOP13, stronger effect = lower value) 1.04; (locus YNL197C, strain WHI3, stronger effect = lower value) 1.04; (locus YNL224C, strain SQS1, stronger effect = lower value) 1.04. The normalized growth reads like this: (locus YNL322C, strain KRE1, stronger effect = lower value) 1.01; (locus YOR083W, strain WHI5 (second series), stronger effect = lower value) 0.92; (locus YPL055C, strain LGE1, stronger effect = lower value) 1.02; (locus YPL241C, strain CIN2, stronger effect = lower value) 1.
